In PubChem BioAssay AID1159580 (chemical genetic matrix, 2015):
Among all 5,500 compounds or so, about 2,000 (36%) were called active. Roughly 18% stayed inconclusive and do not appear here. Some of the results follow. Unmarked numbers belong to inactive results. No stated cut-off is given here; in the data, active means normalized growth mostly below about 0.91 (no sharp cut-off); inconclusive means no clear call, values can overlap the other calls; inactive means mostly above about 0.92.

Test: chemical genetic growth profiling, strain panel (AID 1159580);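 further: tested at 20 µM; growth read once vehicle control cultures reached saturation at 30 °C; 1 = growth at the plate median or of vehicle wells; lower values mean less growth of the strain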
Conditions: S. cerevisiae deletion strains, growth OD
[1] = locus YAR019C, strain CDC15, hits give low values
[2] = locus YBL105C, strain PKC1, hits give low values
[3] = locus YBR135W, strain CKS1, hits give low values
[4] = locus YBR136W, strain MEC1, hits give low values
[5] = locus YBR160W, strain CDC28, hits give low values
[6] = locus YDL017W, strain CDC7, hits give low values
[7] = locus YDL028C, strain MPS1, hits give low values
[8] = locus YDL101C, strain DUN1, hits give low values
[9] = locus YDL108W, strain KIN28, hits give low values
[10] = locus YDL132W, strain cdc53, hits give low values
[11] = locus YDL214C, strain PRR2, hits give low values
[12] = locus YDR052C, strain DBF4, hits give low values
[13] = locus YDR054C, strain cdc34, hits give low values
[14] = locus YDR226W, strain ADK1, hits give low values
[15] = locus YDR477W, strain SNF1, hits give low values
[16] = locus YER123W, strain YCK3, hits give low values
[17] = locus YER133W, strain GLC7, hits give low values
[18] = locus YFL009W, strain cdc4, hits give low values
[19] = locus YFL029C, strain CAK1, hits give low values
[20] = locus YFR003C, strain YPI1, hits give low values
[21] = locus YFR019W, strain FAB1, hits give low values
[22] = locus YFR028C, strain CDC14, hits give low values
[23] = locus YGR040W, strain KSS1, hits give low values
[24] = locus YGR052W, strain FMP48, hits give low values
[25] = locus YGR092W, strain DBF2, hits give low values
[26] = locus YHR030C, strain SLT2, hits give low values
[27] = locus YHR079C, strain IRE1, hits give low values
[28] = locus YHR082C, strain KSP1, hits give low values
[29] = locus YHR205W, strain SCH9, hits give low values
[30] = locus YIL147C, strain SLN1, hits give low values
[31] = locus YJL095W, strain BCK1, hits give low values
[32] = locus YJL128C, strain PBS2, hits give low values
[33] = locus YJL157C, strain FAR1, hits give low values
[34] = locus YJR016C, strain ILV3, hits give low values
[35] = locus YJR066W, strain TOR1 (second series), hits give low values
[36] = locus YJR066W, strain TOR1, hits give low values
[37] = locus YKL048C, strain ELM1, hits give low values
[38] = locus YKL067W, strain YNK1, hits give low values
[39] = locus YKL101W, strain HSL1, hits give low values
[40] = locus YKL193C, strain SDS22, hits give low values
[41] = locus YKL203C, strain TOR2, hits give low values
[42] = locus YLR113W, strain HOG1, hits give low values
[43] = locus YLR133W, strain CKI1, hits give low values
[44] = locus YLR403W, strain SFP1, hits give low values
[45] = locus YML070W, strain DAK1, hits give low values
[46] = locus YMR001C, strain CDC5, hits give low values
[47] = locus YMR205C, strain PFK2 (second series), hits give low values
[48] = locus YMR277W, strain FCP1, hits give low values
[49] = locus YNL006W, strain LST8, hits give low values
[50] = locus YNL020C, strain ARK1, hits give low values
[51] = locus YNL161W, strain CBK1, hits give low values
[52] = locus YNL183C, strain NPR1, hits give low values
[53] = locus YNL207W, strain RIO2, hits give low values
[54] = locus YNL222W, strain SSU72, hits give low values
[55] = locus YNL307C, strain MCK1 (second series), hits give low values
[56] = locus YOL078W, strain AVO1, hits give low values
[57] = locus YOL136C, strain PFK27, hits give low values
[58] = locus YOR061W, strain CKA2, hits give low values
[59] = locus YOR119C, strain RIO1, hits give low values
[60] = locus YOR231W, strain MKK1, hits give low values
[61] = locus YOR329C, strain SCD5, hits give low values
[62] = locus YPL031C, strain PHO85, hits give low values
[63] = locus YPL153C, strain RAD53, hits give low values
[64] = locus YPL204W, strain HRR25, hits give low values
[65] = locus YPL209C, strain IPL1, hits give low values
[66] = locus YPL256C, strain CLN2, hits give low values
[67] = locus YPR025C, strain CCL1, hits give low values
[68] = locus YPR106W, strain ISR1, hits give low values
[69] = locus YPR111W, strain DBF20, hits give low values
[70] = strain NNK1, hits give low values
[71] = strain TSCII, hits give low values

O=S(=O)(Nc1c(F)cccc1F)c1ccc(Cl)c(Cl)c1
normalized growth [1]: 0.933 | normalized growth [2]: 0.946 | normalized growth [3]: 0.932 | normalized growth [4]: 0.943 | normalized growth [5]: 0.937 | normalized growth [6]: 0.945 | normalized growth [7]: 0.939 | normalized growth [8]: 0.949 | normalized growth [9]: 0.947 | normalized growth [10]: 0.961 | normalized growth [11]: 0.984 | normalized growth [12]: 0.956 | normalized growth [13]: 0.933 | normalized growth [14]: 0.943 | normalized growth [15]: 0.959 | normalized growth [16]: 0.962 | normalized growth [17]: 0.964 | normalized growth [18]: 0.931 | normalized growth [19]: 0.933 | normalized growth [20]: 0.946 | normalized growth [21]: 0.948 | normalized growth [22]: 0.933 | normalized growth [23]: 0.951 | normalized growth [24]: 1.05 | normalized growth [25]: 0.843 | normalized growth [26]: 0.956 | normalized growth [27]: 0.942 | normalized growth [28]: 1 | normalized growth [29]: 0.982 | normalized growth [30]: 0.933 | normalized growth [31]: 0.947 | normalized growth [32]: 0.874 | normalized growth [33]: 0.97 | normalized growth [34]: 0.931 | normalized growth [35]: 0.967 | normalized growth [36]: 1.03 | normalized growth [37]: 0.93 | normalized growth [38]: 0.962 | normalized growth [39]: 0.96 | normalized growth [40]: 0.937 | normalized growth [41]: 1.02 | normalized growth [42]: 0.926 | normalized growth [43]: 0.964 | normalized growth [44]: 0.966 | normalized growth [45]: 0.961 | normalized growth [46]: 0.937 | normalized growth [47]: 0.973 | normalized growth [48]: 0.936 | normalized growth [49]: 0.941 | normalized growth [50]: 0.955 | normalized growth [51]: 0.94 | normalized growth [52]: 0.947 | normalized growth [53]: 0.937 | normalized growth [54]: 0.937 | normalized growth [55]: 0.95 | normalized growth [56]: 0.938 | normalized growth [57]: 0.985 | normalized growth [58]: 0.969 | normalized growth [59]: 1.05 | normalized growth [60]: 0.935 | normalized growth [61]: 0.943 | normalized growth [62]: 0.964 | normalized growth [63]: 0.927 | normalized growth [64]: 0.95 | normalized growth [65]: 0.94 | normalized growth [66]: 0.914 | normalized growth [67]: 0.934 | normalized growth [68]: 0.957 | normalized growth [69]: 0.934 | normalized growth [70]: 0.953 | normalized growth [71]: 0.93

COC(=O)c1cccc(NS(=O)(=O)c2ccc(Cl)c(Cl)c2)c1
normalized growth [1]: 0.981 | normalized growth [2]: 0.969 | normalized growth [3]: 0.973 | normalized growth [4]: 0.973 | normalized growth [5]: 0.983 | normalized growth [6]: 0.978 | normalized growth [7]: 0.977 | normalized growth [8]: 0.979 | normalized growth [9]: 0.973 | normalized growth [10]: 0.981 | normalized growth [11]: 0.971 | normalized growth [12]: 0.972 | normalized growth [13]: 0.961 | normalized growth [14]: 0.986 | normalized growth [15]: 0.991 | normalized growth [16]: 0.973 | normalized growth [17]: 0.985 | normalized growth [18]: 0.97 | normalized growth [19]: 0.982 | normalized growth [20]: 0.974 | normalized growth [21]: 0.994 | normalized growth [22]: 0.973 | normalized growth [23]: 1 | normalized growth [24]: 1.01 | normalized growth [25]: 0.948 | normalized growth [26]: 0.852 | normalized growth [27]: 0.923 | normalized growth [28]: 1.08 | normalized growth [29]: 0.904 | normalized growth [30]: 0.975 | normalized growth [31]: 0.896 | normalized growth [32]: 0.902 | normalized growth [33]: 0.98 | normalized growth [34]: 0.981 | normalized growth [35]: 0.98 | normalized growth [36]: 1.06 | normalized growth [37]: 0.949 | normalized growth [38]: 0.972 | normalized growth [39]: 0.962 | normalized growth [40]: 0.974 | normalized growth [41]: 1.05 | normalized growth [42]: 0.861 (active) | normalized growth [43]: 0.978 | normalized growth [44]: 0.985 | normalized growth [45]: 0.963 | normalized growth [46]: 0.975 | normalized growth [47]: 0.977 | normalized growth [48]: 0.973 | normalized growth [49]: 0.978 | normalized growth [50]: 0.974 | normalized growth [51]: 0.982 | normalized growth [52]: 1.04 | normalized growth [53]: 0.974 | normalized growth [54]: 0.98 | normalized growth [55]: 0.973 | normalized growth [56]: 0.979 | normalized growth [57]: 0.959 | normalized growth [58]: 0.986 | normalized growth [59]: 1.05 | normalized growth [60]: 0.953 | normalized growth [61]: 0.977 | normalized growth [62]: 0.98 | normalized growth [63]: 0.963 | normalized growth [64]: 0.959 | normalized growth [65]: 0.981 | normalized growth [66]: 0.895 | normalized growth [67]: 0.977 | normalized growth [68]: 0.977 | normalized growth [69]: 0.972 | normalized growth [70]: 0.966 | normalized growth [71]: 0.98

Cn1cc(Br)c(-c2cccc(NS(=O)(=O)c3ccc(Cl)cc3)c2)n1
normalized growth [1]: 0.987 | normalized growth [2]: 0.976 | normalized growth [3]: 0.998 | normalized growth [4]: 0.995 | normalized growth [5]: 0.979 | normalized growth [6]: 0.987 | normalized growth [7]: 0.992 | normalized growth [8]: 0.977 | normalized growth [9]: 0.999 | normalized growth [10]: 0.994 | normalized growth [11]: 1 | normalized growth [12]: 0.976 | normalized growth [13]: 0.988 | normalized growth [14]: 0.987 | normalized growth [15]: 0.992 | normalized growth [16]: 0.998 | normalized growth [17]: 1 | normalized growth [18]: 0.989 | normalized growth [19]: 0.993 | normalized growth [20]: 0.994 | normalized growth [21]: 1 | normalized growth [22]: 0.998 | normalized growth [23]: 0.995 | normalized growth [24]: 1.04 | normalized growth [25]: 0.984 | normalized growth [26]: 1.12 | normalized growth [27]: 1.11 | normalized growth [28]: 1.11 | normalized growth [29]: 0.987 | normalized growth [30]: 0.986 | normalized growth [31]: 0.988 | normalized growth [32]: 0.986 | normalized growth [33]: 0.998 | normalized growth [34]: 0.993 | normalized growth [35]: 1.01 | normalized growth [36]: 1.07 | normalized growth [37]: 0.999 | normalized growth [38]: 1.02 | normalized growth [39]: 1 | normalized growth [40]: 0.995 | normalized growth [41]: 1.06 | normalized growth [42]: 0.983 | normalized growth [43]: 1 | normalized growth [44]: 0.999 | normalized growth [45]: 1.01 | normalized growth [46]: 0.985 | normalized growth [47]: 1.01 | normalized growth [48]: 0.998 | normalized growth [49]: 0.999 | normalized growth [50]: 0.997 | normalized growth [51]: 0.981 | normalized growth [52]: 1.06 | normalized growth [53]: 0.987 | normalized growth [54]: 0.995 | normalized growth [55]: 0.98 | normalized growth [56]: 1 | normalized growth [57]: 1 | normalized growth [58]: 1 | normalized growth [59]: 1.06 | normalized growth [60]: 0.982 | normalized growth [61]: 0.986 | normalized growth [62]: 0.989 | normalized growth [63]: 0.994 | normalized growth [64]: 0.997 | normalized growth [65]: 0.992 | normalized growth [66]: 1.13 | normalized growth [67]: 0.981 | normalized growth [68]: 0.99 | normalized growth [69]: 0.985 | normalized growth [70]: 1 | normalized growth [71]: 0.993
